Most compounds without a hit are left out; they make up all but 7.7% or so of the library.
Tb PYK inh = qHTS of Trypanosoma Brucei Inhibitors | Potency, µM (top dose mostly 76.8 µM), inactives show top-dose activity, negative = inhibition, usual class: inhibitors | 0.12% of 410,000 active | TbPYK enzyme, Kinase-Glo Plus ATP luminescence, 45 min | pyruvate kinase (Trypanosoma brucei), Q57TT1; note: potency is the fitted concentration of half-maximal effect; nearly all actives have a fitted effect of over 50% in size
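Luminescent Kinase-Glo Plus end-point after 45 min room-temperature reaction of T. brucei pyruvate kinase started with 130 uM ADP (final). Buffer TEA 50 mM pH 7.2 with KCl, MgCl2, BSA, Tween-20; titration-based qHTS with fitted concentration-effect curves.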
FMDV antiviral = High Throughput Screening for Foot and Mouth Disease Virus Antivirals | FMDV antiviral cell-based qHTS | Potency, µM (doses to about 57.9 µM), without a hit: at the top dose activity change, negative = inhibition, usual class: inhibitors | 1.2% of 410,000 active; calls by dose curve; tested in HEK293T cells; note: read-out not given here; potency is the fitted concentration of half-maximal effect; nearly all actives have a fitted effect of over 45% in size
HCMV inh = qHTS Assay for inhibitors of the human cytomegalovirus (HCMV); HFF cells, HCMV-luciferase reporter, 72 h; active compounds read low; activity change, negative = inhibition, % at 57.5 µM; 4.5% of 410,000 active; AID 1259415, 2018; in the data active = activity change below about -60%; inconclusive = no clear call, values can overlap the other calls; inactive = above about -39%
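Luciferase read-out from HCMV-luciferase-infected HFFs (MOI 1 PFU/cell) 72 h post infection at 37C; compounds added after 16 h cell attachment; activity normalized between buffer-only basal and Salinomycin (10uM) inhibitor controls.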
Giardia FBPA inh = qHTS Assay for Inhibitors of Fructose-1,6-bisphosphate Aldolase from Giardia Lamblia; A8B2U2; 0.71% of 290,000 active; Potency, µM (titrated, usually from 59.6 µM), inactives show at the top dose activity, negative = inhibition, most hits filed as inhibitors; purified Giardia FBPA; note: potency is the fitted concentration of half-maximal effect; nearly all actives have a fitted effect of over 55% in size
Target sequence (A8B2U2 whole entry, looked up): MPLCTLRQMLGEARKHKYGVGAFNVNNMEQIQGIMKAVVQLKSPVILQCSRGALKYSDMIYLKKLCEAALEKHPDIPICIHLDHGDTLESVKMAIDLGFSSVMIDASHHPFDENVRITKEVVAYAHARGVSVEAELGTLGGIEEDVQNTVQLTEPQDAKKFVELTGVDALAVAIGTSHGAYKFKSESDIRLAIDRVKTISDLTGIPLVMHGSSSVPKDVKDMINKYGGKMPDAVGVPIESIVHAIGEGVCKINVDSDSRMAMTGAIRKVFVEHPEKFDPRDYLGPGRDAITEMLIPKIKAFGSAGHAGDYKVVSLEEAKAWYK
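40 nM FBPA preincubated 10 min at RT with compound (up to 57.5 uM final), then substrate plus GAPDH/TPI/NAD/arsenate coupling and diaphorase/resazurin added. Fluorescence read after 20 min at RT, 525/598 nm.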
Sm TGR inh = qHTS Assay for the Inhibitors of Schistosoma Mansoni Peroxiredoxins. Schistosoma mansoni thioredoxin glutathione reductase (TGR), Q962Y6. purified TGR, DTNB reduction, TNB absorbance 405 nm. Potency, µM (top dose mostly 114 µM), without a hit: at the highest dose activity change, negative = inhibition, usual class: inhibitors. 3% of 360,000 active. AID 485364, 2010; note: potency is the fitted concentration of half-maximal effect; nearly all actives have a fitted effect of over 60% in size
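Kinetic colorimetric format: TGR-catalysed, NADPH-driven DTNB reduction monitored via TNB absorbance. Enzyme dispensed at 20 nM; compound exposure 15 min at room temperature before reaction start.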
RE007 growth inh = qHTS Assay for Inhibitors of the HIV-1 protein Vpr; S. pombe RE007 Vpr strain, BacTiter-Glo ATP luminescence, 24 h; Potency, µM (highest dose often 92.2 µM), without a hit: at the highest dose activity change, negative = less growth, actives largely listed as inhibitors; 0.21% of 360,000 active; active = well fitted falling curve with a large enough effect; inconclusive = small, poorly fitted or top-dose-only effect; inactive = no such curve, though single readings can be large or run the other way; note: potency is the fitted concentration of half-maximal effect; nearly all actives have a fitted effect of over 50% in size
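Fission yeast RE007 carrying one integrated HIV-1 vpr copy, seeded at OD 0.01 in PMG+AL medium with 23 nL pinned compound. Grown 24 h at 30 degrees; viability read by BacTiter-Glo luminescence after 5 min.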
* marks the source's active call; other numbers are inactive results; [ ] = remark or other dose. Unless noted, calls come from the whole dose curve; as a rule, active = well fitted curve in the direction sought with a large enough effect; inconclusive = small, poorly fitted or top-dose-only effect, or another doubt; inactive = no such curve, though single readings can be large; an effect the other way counts as inactive or inconclusive. % is set by controls: 0 for no effect and ±100 for the full control effect.

`CN1C(=O)C(n2ccc3ccccc32)c2cc(Cl)ccc21` (configuration not stated) gave HCMV inh -6.
CN(C)CC1CCC/C(=C\c2ccc(OC(=O)/C=C/c3ccccc3)cc2)C1=O (configuration not stated) was read as Tb PYK inh -5%, FMDV antiviral 40µM*, HCMV inh 1 and RE007 growth inh inconclusive.
`O=C(Cn1ncc2ccsc2c1=O)N1CCN(c2ccc(Cl)cc2)CC1` gave Tb PYK inh 1%, FMDV antiviral 0%, HCMV inh -40 and Sm TGR inh 0%.
For COc1ccc(NC(=O)CCC(=O)c2cccs2)cc1Cl the results were Tb PYK inh 4%, FMDV antiviral 12%, HCMV inh 5, Giardia FBPA inh 5%, Sm TGR inh -11% and RE007 growth inh 4%.
`Cc1cccc(NC(=O)c2ccccc2NC(=O)CCC(=O)O)c1` gave Tb PYK inh -11%, FMDV antiviral 9%, HCMV inh -79*, Giardia FBPA inh 5% and Sm TGR inh -7%.
CCc1cccc(C)c1NC(=O)CN1C(=O)C2(SCC(=O)N2c2cccc(F)c2)c2ccccc21 (configuration not stated) was read as Tb PYK inh 5%, FMDV antiviral -12%, HCMV inh -9 and Sm TGR inh -6%.
`CCOC(=O)c1ccccc1NC(=O)Cn1c(=O)n(CCC(=O)N2CCc3ccccc3C2)c(=O)c2ccccc21` gave Tb PYK inh -1%, FMDV antiviral -11%, HCMV inh -11 and Sm TGR inh 3%.
CCCN(CCC)CCCNC(=O)c1nn(C)c2c1CS(=O)(=O)c1ccccc1-2 was read as Tb PYK inh 4%, FMDV antiviral 14%, HCMV inh -13 and Sm TGR inh -1%.
For C=CCN(Cc1cn(C)nc1-c1cccc(Cl)c1)C1CCS(=O)(=O)C1 (configuration not stated) the results were Tb PYK inh -5%, FMDV antiviral -10%, HCMV inh 29, Giardia FBPA inh 1%, Sm TGR inh 28µM* and RE007 growth inh 2%.
CN(c1ccc(OCC(=O)Nc2nc3ccccc3s2)cc1)S(=O)(=O)c1ccccc1 was read as Tb PYK inh 2%, FMDV antiviral 11µM*, HCMV inh inconclusive, Giardia FBPA inh 4%, Sm TGR inh 3% and RE007 growth inh -9%.
Screening CO/N=C1/c2cc(OC)ccc2O[C@@H](c2cccc(OC)c2)[C@H]1O returned Giardia FBPA inh 1%[12.9 µM].
C/C(=N\NC(=O)c1cc(-c2ccco2)nc2ccccc12)c1cccnc1 was read as Tb PYK inh -1%, FMDV antiviral -9%, HCMV inh 7, Giardia FBPA inh -4%, Sm TGR inh 10µM* and RE007 growth inh -13%.
`CCOC(=O)Cc1ccc(NC(=O)n2ncc3c(C)cccc32)cc1` gave Tb PYK inh -1%, FMDV antiviral 21%, HCMV inh -74* and Sm TGR inh 7%.
Screening CCC(=O)N1CCC2(CC1)Oc1ccc(Cl)cc1C(=O)C21CC(c2ccccc2)=NO1 (configuration not stated) returned Tb PYK inh 3%, FMDV antiviral -28%, HCMV inh 7, Giardia FBPA inh -3%, Sm TGR inh -24% and RE007 growth inh 5%.
For CCn1ncc(/C=C/C(=O)Nc2c(C)nn(Cc3ccc(Cl)cc3Cl)c2C)c1C the results were Tb PYK inh 0%, FMDV antiviral -28%, HCMV inh -103*, Giardia FBPA inh 5%, Sm TGR inh -8% and RE007 growth inh -1%.
CCCN(CCC)CC(O)Cn1cc(/C=C/C(=O)c2ccc(C)cc2)c2ccccc21 (configuration not stated) was read as Tb PYK inh -4%, FMDV antiviral 0%, HCMV inh -107* and Sm TGR inh -10%.
Screening Cc1cc(C)nc(SCc2cn3ccccc3n2)n1 returned Tb PYK inh -1%, FMDV antiviral 15%, HCMV inh -60*, Giardia FBPA inh -15%, Sm TGR inh -7% and RE007 growth inh 5%.
Screening COCC1=C2c3ccccc3[C@H](C[N+](=O)[O-])C(C(=O)OC)(C(=O)OC)CC2C2C(=O)N(c3ccccc3)C(=O)C2C1 (some centres not stated) returned Giardia FBPA inh -3%.
Screening Cc1ccc(CN2C[C@@H](Sc3nc(C)cc(C)n3)C[C@H]2C(=O)N2CCN(c3ccccc3F)CC2)cc1 returned FMDV antiviral 30%.
Screening O=C(Cn1c(-c2cccs2)cc2ccccc21)NCCCN1CCN(c2ccccc2F)CC1 returned Tb PYK inh 8%, FMDV antiviral -19%, HCMV inh -68* and Sm TGR inh 22%.
Screening CC(=O)Nc1ccc(S(=O)(=O)N(C)CC(=O)OCC(=O)NNC(=O)c2ccccc2F)cc1 returned Tb PYK inh 1%, FMDV antiviral 4.5µM*, HCMV inh 11, Sm TGR inh 2% and RE007 growth inh -1%.
Cc1cccc(NC(=O)COc2cccc3c2CCN(C)C3=O)c1C was read as Tb PYK inh 0%, FMDV antiviral inconclusive, HCMV inh -6, Giardia FBPA inh 1%, Sm TGR inh -1% and RE007 growth inh -18%.
O=C(/C=C/c1ccccc1F)c1cccc([N+](=O)[O-])c1 was read as Tb PYK inh -2%, FMDV antiviral 14%, HCMV inh 28, Giardia FBPA inh -4%, Sm TGR inh inconclusive and RE007 growth inh -21%.
Screening COc1ccc(-c2nc(CNC(=O)Nc3ccccc3)c(C)o2)cc1 returned Tb PYK inh 4%, FMDV antiviral -9%, HCMV inh 14 and Sm TGR inh 5%.
CC1CCN(c2ccc(NC(=O)c3ccc([N+](=O)[O-])o3)cc2)CC1 was read as Tb PYK inh -4%, FMDV antiviral -15%, HCMV inh -98*, Sm TGR inh -3% and RE007 growth inh -26%.
For O=C1CCC/C1=c1\s/c(=C/c2cccnc2)c(=O)n1-c1ccccc1 the results were Tb PYK inh 3%, FMDV antiviral -1%, HCMV inh -25 and RE007 growth inh 6%.

Screening results deposited in PubChem by National Center for Advancing Translational Sciences (NCATS).
